The text below walks through data of PubChem BioAssay (NCATS).

Results filed as inconclusive are left out. Where a call stands in place of a potency, no number is given. Active and inactive are the calls of the source. Calls come from the whole dose curve; as a rule, active = well fitted inhibition curve with a large enough effect; inconclusive = small, poorly fitted or top-dose-only effect; inactive = flat fitted curve, though single readings scatter.
Potency is the fitted concentration of half-maximal effect.

In this assay the test system is MCC-26. Briefly: qHTS assay to identify novel small-molecules to repurpose for Merkel cell carcinoma treatment (AID 1296009). Note: nearly all actives have a fitted effect of over 60% in size. The following applies: MCC and control cell lines, CellTiter-Glo viability, 72 h; series mostly up to 46 µM. A digest of the protocol:
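Cell viability, measured as CellTiter-Glo luminescence, was normalized between DMSO and no-cell wells. The cells had been exposed to 8- or 11-point compound dilutions for 72 hr at 37 degree celsius.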
On the technique in general: In qHTS, concentration-response curves come from the screen itself.
In the case of `CCCN(CCC)S(=O)(=O)c1ccc(C(=O)O)cc1`, the Potency result is “inactive”.
Regarding `CC(C)Cc1ccc(CC(=O)O)cc1`, the Potency entry is “inactive”.
Turning to `c1ccc(CC2=NCCN2)cc1`, the Potency result was “inactive”.
Turning to `CC(C)[N+](C)(C)CC(O)COc1cccc2ccccc12` (stereo not drawn), the Potency result is “inactive”.
Turning to `CC(C)(C)NCC(O)COc1cccc2c1C[C@H](O)[C@H](O)C2` (stereo partly drawn), the Potency result is “inactive”.
On to `OCc1ccccn1`, for which the Potency result was “inactive”.
For the molecule `Cc1cc(C)cc(OCC2CNC(=O)O2)c1` (stereo not drawn), the Potency entry was “inactive”.
On to `C[C@H]1O[C@@H](O[C@H]2CC[C@@]3(C)[C@H](CC[C@@H]4[C@@H]3C[C@@H](O)[C@]3(C)[C@@H](C5=CC(=O)OC5)CC[C@]43O)C2)C[C@H](O)[C@@H]1O[C@H]1C[C@H](O)[C@H](O[C@H]2C[C@H](O)[C@H](O[C@@H]3O[C@H](CO)[C@@H](O)[C@H](O)[C@H]3O)[C@@H](C)O2)[C@@H](C)O1`, for which the Potency is 668 nM (active).
As for `O=[N+]([O-])c1ccc(/C=N\O)o1`, the entry is “inactive”.
As for `CC(=O)OCC1=C(C(=O)O)N2C(=O)[C@@H](NC(=O)CSc3ccncc3)[C@H]2SC1`, the entry is “inactive”.
For `CC(=O)NCCCCCC(=O)O`, the Potency entry is “inactive”.
Under `O=C1C(CCS(=O)c2ccccc2)C(=O)N(c2ccccc2)N1c1ccccc1` (stereo not drawn) stands “inactive”; under `NS(=O)(=O)c1ccc(Cl)c(S(N)(=O)=O)c1`, “inactive”; under `CC[C@H](c1ccc(O)cc1)[C@@H](CC)c1ccc(O)cc1`, “inactive”.
As for `C/C=C/C=N/NC(=O)c1ccncc1`, the entry is “inactive”.
In the case of `NCCNc1cccc2ccccc12`, the Potency entry was “inactive”.
For the molecule `C[N+]12CCC(CC1)C(OC(=O)C(O)(c1ccccc1)c1ccccc1)C2` (stereo not drawn), the Potency entry is “inactive”.
Turning to `CC1(COc2ccc(CC3SC(=O)NC3=O)cc2)CCCCC1` (stereo not drawn), the Potency entry was “inactive”.
